# Active and inactive are the calls of the source. The call rests on the fitted dose curve; in most records, active means well fitted activation curve with a large enough effect; inconclusive means small, poorly fitted or top-dose-only effect; inactive means no such curve, though single readings can be large or run the other way.
# Test: Counterscreen for Identifying a Potential Treatment of Ataxia-Telangiectasia: Hit Validation; on activation: 0% is about no effect
# Settings: cell-free AlphaLISA/AlphaScreen artifact counterscreen, PBS only, no cells; series mostly up to 76.9 µM; activation: at the top concentration
# How it was run: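 Without cells, compounds at up to 76.7 uM final were combined with premixed anti-pKAP1/anti-KAP1 AlphaLISA bead reagents, protease inhibitors and lysis buffer; signal read after 6 hr at 25C to flag assay-platform artifacts.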
# Potency means the concentration at half of the fitted maximal effect.
Structure (SMILES),activation,Potency
COc1ccc(-c2cc(C(F)(F)F)c(C#N)c(SCC(=O)O)n2)cc1OC,24.6% (inactive),–
CC(C)c1ccc(-c2cc(C(=O)N3CCOCC3)c3cc(Br)ccc3n2)cc1,-10.5% (inactive),–
O=C(c1ccc(F)cc1)N1CCC(c2ccccc2)C1 (stereo not given),12.3% (inactive),–
C/C=C\C=C/C(=O)Nc1cccc(C2=NOC3(C2)C[C@@H](C(N)=O)N(C(=O)COc2ccc(Cl)cc2)C3)c1 (stereo not given in full),-11.5% (inactive),–
COc1ccc(Oc2ncnc3c2oc2ccc(Br)cc23)cc1,-9.23% (inactive),–
O=C(CCC(=O)c1ccc(F)cc1)Nc1cccc(Br)c1,-0.752% (inactive),–
O=C1/C(=C/c2ccc(N3CCOCC3)o2)SC(=Nc2ccccc2)N1CCc1c[nH]c2ccccc12,-13.1% (inactive),–
O=C(CSc1nnc(CNC(=O)c2ccccc2)o1)NCCc1ccccc1,1.5% (inactive),–
CC(C)(C)NC(=O)c1cccc2c1-c1ccccc1C2=O,0% (inactive),–
CC1CCCC(C)N1C(=O)COC(=O)Cc1ccc(Cl)cc1 (stereo not given),6.01% (inactive),–
O=C1C(Cl)=C(Nc2ccccc2)C(=O)c2ccccc21,3.01% (inactive),–
N#CCN1C(=O)C(=O)N(Cc2cccc(Cl)c2)C1=O,-0.769% (inactive),–
CCOc1cccc(C(=O)Nc2ccccc2N2CCN(C(=O)C(C)C)CC2)c1,5.74% (inactive),–
COc1ccccc1Nc1nc(NCCCN(C)C)nc(N)c1[N+](=O)[O-],-13.8% (inactive),–
C(=N\Nc1ccccn1)/c1c[nH]c2ccccc12,-13.1% (inactive),–
COc1ccc(N2CCN(C(=O)c3cc4cc(Cl)ccc4[nH]3)CC2)cc1,1.5% (inactive),–
NC(=O)C1CCN(Cc2nc3cc(C(F)(F)F)ccc3c(=O)[nH]2)CC1,0% (inactive),–
Cn1cc(/C=N/NC(N)=S)c2ccccc21,-17.2% (inactive),–
COc1ccc(CCNC2=NCCS2)cc1OC,2.46% (inactive),–
CCOc1cc(/C=C/c2nc3ccccc3c(=O)[nH]2)ccc1O,3.08% (inactive),–

Structure (SMILES),activation,Potency
CC(C)CC(=O)Nc1c2c(nn1-c1cccc(Cl)c1)CS(=O)C2 (stereo not given),-5.74% (inactive),–
Cc1ccc2c(c1)sc(=NC(=O)C1CC1)n2C,3.28% (inactive),–
Nc1ccc2ncccc2c1,9.02% (inactive),–
CCOc1ccccc1CNC(=O)Cn1c(=O)oc2ccccc21,-17.7% (inactive),–
CC(C)(C=O)C1=CC(=O)c2ccccc2C1=O,0.752% (inactive),–
Cn1c(=O)oc2cc(S(=O)(=O)N3CCc4ccccc43)ccc21,-9.02% (inactive),–
O=C(C(c1ccccc1)c1ccccc1)N1CC[C@@]2(O)CCCC[C@H]2C1,-23.1% (inactive),–
COc1ccc(-c2csc(-c3ccc(O)cc3)n2)cc1,4.1% (inactive),–
C=C(C)n1c(=O)n(Cc2ccccc2C)c2ccccc21,-0.82% (inactive),–
CN(C)c1ccc2nc3ccc(=[N+](C)C)cc-3sc2c1,–,11.6 µM (active)
COc1ccccc1NC(=O)C1CCCN(S(=O)(=O)c2ccc(-n3cnnn3)cc2)C1 (stereo not given),-3.76% (inactive),–
O=C1C(Cl)=C(Nc2ccc3cn[nH]c3c2)C(=O)c2ccccc21,-29.2% (inactive),–
COc1ccc2nc(C)cc(Nc3ccc(C(=O)O)cc3)c2c1,11.5% (inactive),–
COc1ccc(C(CNC(=O)C(Cc2ccccc2)NC(N)=O)N(C)C)cc1 (stereo not given),7.52% (inactive),–
CCOC(=O)c1ccccc1NC(=O)c1ccc2nc[nH]c2c1,-1.54% (inactive),–
CN(C)Cc1ccc(F)cc1Sc1cc(Cl)ccc1Cl,7.69% (inactive),–
Cc1cc(C)n2nc(C(=O)OCCOc3ccc(F)cc3)nc2n1,-13.1% (inactive),–
COc1ccc(CNC(=O)COc2cccnc2[N+](=O)[O-])cc1OC,-7.52% (inactive),–
CCOC(=O)N1CCN(C(=O)CCc2nc3sc4c(c3c(=O)[nH]2)CCCC4)CC1,-5.74% (inactive),–
CCOC(=O)C1CCN(C(=O)c2cc3cc(Cl)ccc3[nH]2)CC1,-3.28% (inactive),–

# Source: PubChem BioAssay AID493185 (National Center for Advancing Translational Sciences (NCATS), 2011)
